# Laboratory results: a collection of fitness landscapes (doi:10.1016/j.celrep.2020.107928)
# The full ranking holds about 81,000 sequences; the median of “one-hybrid fitness for binding parS DNA” is about -0.17, and the highest 2% start at about 0.51. Many of the other results were omitted from the sample, so the highest values are more common in it than they were.
# B1: Caulobacter ParB omega fusion; a variant is named by its letters at X, in order, B8GW30 (parent)
# chain: MESVVVGEPGMSEGRRGLGRGLSALLGEVDAAPAQAPGEQLGGSREAPIEILQRNPDQPRRTFREEDLEDLSNSIREKGVLQPILVRPSPDTAGEYQIVAGERAWRAAQRAGLKTVPIMVRELDDLAVLEIGIIENVQRADLNVLEEALSYKVLMEKFERTQENIAQTIGKSXSHVANXMRLLXLPDEVQSYLVSGELTAXHARAIAAAADPVALAKQIIEGGLSVRETEALARKAPNLSAGKSKGGRPPRVKDTDTQALESDLSSVLGLDVSIDHRGSTGTLTITYATLEQLDDLCNRLTRGI
# Variants of: B1
# Experiment: one-hybrid fitness for binding parS DNA (scaled: cognate 1, non-cognate 0); higher = stronger binding
# Settings: with parS DNA site
# Outline: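 On M9-minus-histidine containing 0.1 mM IPTG and 5 mM 3-AT, E. coli USO cells with a HIS3 reporter, site 19 bp from the promoter, grew 48 hours at 37°C to select Caulobacter ParB libraries randomised at four specificity codons. Plasmids from before and after were Illumina-sequenced, with three replicate libraries pooled and variants under 10 reads left out. Fitness is the log change in variant-to-wild-type read ratio, rescaled against cognate and non-cognate.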
row,Variant,one-hybrid fitness for binding parS DNA
1,EPIG,≤ 0.2
2,PHQC,≤ 0.2
3,MHER,≤ 0.2
4,KLAC,≤ 0.2
5,REKG,0.533
6,RERH,≤ 0.2
7,REKS,0.66
8,REYS,0.287
9,REYG,≤ 0.2
10,REVS,≤ 0.2
11,REKN,≤ 0.2
12,REVG,≤ 0.2
13,RERS,0.529
14,QTIM,≤ 0.2
15,KYAR,≤ 0.2
16,EYFS,≤ 0.2
17,PLFV,≤ 0.2
18,VHQV,≤ 0.2
19,TPHK,≤ 0.2
20,RYCG,0.974
21,RYYH,≤ 0.2
22,RYCD,≤ 0.2
23,RYNK,≤ 0.2
24,RYYN,0.383

row,Variant,one-hybrid fitness for binding parS DNA
1,RYNY,0.466
2,RYHK,≤ 0.2
3,RYCN,0.382
4,RYHQ,≤ 0.2
5,RYNG,0.975
6,RYYG,0.997
7,RYHG,1
8,IKAI,≤ 0.2
9,HHKY,≤ 0.2
10,RSDE,≤ 0.2
11,FGTM,≤ 0.2
12,PPRW,≤ 0.2
13,KGNG,≤ 0.2
14,QLTS,≤ 0.2
15,DASE,≤ 0.2
16,GPYH,0.233
17,GWLC,≤ 0.2
18,EELW,≤ 0.2
19,SCTR,≤ 0.2
20,IRQT,≤ 0.2
21,VEHR,≤ 0.2
22,RYSG,0.984
23,RYSD,≤ 0.2
24,RYLY,0.462

row,Variant,one-hybrid fitness for binding parS DNA
1,RYLM,0.324
2,RYGR,≤ 0.2
3,RYWK,≤ 0.2
4,RYWQ,≤ 0.2
5,RYWG,0.89
6,RYSP,≤ 0.2
7,RYLG,0.986
8,RYGG,0.97
9,RYGF,0.205
10,AIYV,≤ 0.2
11,RKII,≤ 0.2
12,QIVC,≤ 0.2
13,KAHG,≤ 0.2
14,VQHT,≤ 0.2
15,HLQY,≤ 0.2
16,RYQM,0.31
17,RYDH,≤ 0.2
18,RYDG,0.913
19,RYQF,0.207
20,RYRP,≤ 0.2
21,RYRG,0.92
22,RYDP,≤ 0.2
23,RYRH,≤ 0.2
24,RYQG,0.971

row,Variant,one-hybrid fitness for binding parS DNA
1,SLFE,≤ 0.2
2,WPSR,≤ 0.2
3,QMHP,≤ 0.2
4,VYQY,≤ 0.2
5,SHPH,≤ 0.2
6,RWDT,0.512
7,RWET,0.437
8,RWRT,0.722
9,RWFT,0.497
10,RWAR,≤ 0.2
11,RWIT,0.387
12,RWAT,0.614
13,RWNT,0.682
14,RWNQ,≤ 0.2
15,RWNY,0.339
16,PRFH,≤ 0.2
17,HAWM,≤ 0.2
18,IKVG,≤ 0.2
19,EEHS,≤ 0.2
20,NPMG,≤ 0.2
21,CKHA,≤ 0.2
22,GRFC,≤ 0.2
23,PTDC,≤ 0.2
24,AWVV,≤ 0.2

row,Variant,one-hybrid fitness for binding parS DNA
1,DFLV,≤ 0.2
2,TRVH,≤ 0.2
3,KVCE,≤ 0.2
4,NTDV,≤ 0.2
5,SNDS,≤ 0.2
6,RWWT,0.507
7,RWCF,≤ 0.2
8,RWYT,0.596
9,RWCY,≤ 0.2
10,RWPT,0.284
11,RWHT,0.655
12,RWCT,0.611
13,RWGT,0.548
14,PDGT,≤ 0.2
15,PKSV,≤ 0.2
16,QRHM,≤ 0.2
17,THKG,≤ 0.2
18,MWHG,≤ 0.2
19,YDRG,≤ 0.2
20,TVTH,≤ 0.2
21,GSYT,≤ 0.2
22,MYQT,≤ 0.2
23,GLVV,≤ 0.2
24,RWKT,0.811

row,Variant,one-hybrid fitness for binding parS DNA
1,RWST,0.665
2,RWLT,0.556
3,RWSN,0.318
4,RWQN,0.264
5,RWSD,≤ 0.2
6,RWQD,≤ 0.2
7,RWKQ,≤ 0.2
8,RWVT,0.43
9,RWQT,0.618
10,THYN,≤ 0.2
11,TFIW,≤ 0.2
12,SPRC,≤ 0.2
13,DYFS,≤ 0.2
14,HAPN,≤ 0.2
15,RKAW,≤ 0.2
16,FTYI,≤ 0.2
17,RVVV,≤ 0.2
18,SIHC,≤ 0.2
19,LMAG,≤ 0.2
20,QCAE,≤ 0.2
21,RLFC,0.948
22,RLAR,≤ 0.2
23,RLFP,≤ 0.2
24,RLFH,0.258

row,Variant,one-hybrid fitness for binding parS DNA
1,RLAM,0.342
2,RLAC,0.995
3,FKTR,≤ 0.2
4,LCPN,≤ 0.2
5,GYEP,≤ 0.2
6,RAPA,0.231
7,RAIA,0.461
8,NANA,≤ 0.2
9,RADA,0.563
10,RAYA,0.602
11,RACA,0.609
12,DACA,≤ 0.2
13,RANA,0.595
14,FRDR,≤ 0.2
15,TQKT,≤ 0.2
16,WTHY,≤ 0.2
17,REHK,≤ 0.2
18,GALF,≤ 0.2
19,VMFV,≤ 0.2
20,LLFI,≤ 0.2
21,NAQA,≤ 0.2
22,NARA,≤ 0.2
23,RAQA,0.548
24,DARA,≤ 0.2

row,Variant,one-hybrid fitness for binding parS DNA
1,RARA,0.658
2,PICM,≤ 0.2
3,LVHY,≤ 0.2
4,WEWS,≤ 0.2
5,SNSE,≤ 0.2
6,RTND,≤ 0.2
7,RTDN,0.404
8,RTDH,≤ 0.2
9,RTNN,0.424
10,RTNS,0.874
11,RTDS,0.989
12,FLHS,≤ 0.2
13,LGVG,≤ 0.2
14,ALYT,≤ 0.2
15,QTLN,≤ 0.2
16,DVLN,≤ 0.2
17,TSTW,≤ 0.2
18,EGNL,≤ 0.2
19,RQDK,≤ 0.2
20,RQNN,0.435
21,RQND,0.221
22,RQNC,0.947
23,RQDC,0.863
24,RQDQ,≤ 0.2

row,Variant,one-hybrid fitness for binding parS DNA
1,AQKR,≤ 0.2
2,ICTY,≤ 0.2
3,TAVI,≤ 0.2
4,FVPC,≤ 0.2
5,LNCS,≤ 0.2
6,NVAA,≤ 0.2
7,RVFA,0.611
8,DVAA,≤ 0.2
9,RVAA,0.582
10,ELAG,≤ 0.2
11,GGPT,≤ 0.2
12,CRIG,≤ 0.2
13,ILFC,≤ 0.2
14,DQVG,≤ 0.2
15,LIPT,≤ 0.2
16,RQIS,0.87
17,RQIP,≤ 0.2
18,RQPT,0.387
19,RQIR,≤ 0.2
20,RQPS,0.535
21,RQPP,≤ 0.2
22,RQID,≤ 0.2
23,RQIT,0.647
24,RQIY,0.256

row,Variant,one-hybrid fitness for binding parS DNA
1,RQIC,0.735
2,RQPC,0.426
3,RQPN,≤ 0.2
4,PHRE,≤ 0.2
5,KTEC,≤ 0.2
6,QHGS,≤ 0.2
7,NLTC,≤ 0.2
8,VSIA,≤ 0.2
9,TPVW,≤ 0.2
10,SHLF,≤ 0.2
11,STKF,≤ 0.2
12,TPQT,≤ 0.2
13,VRSR,≤ 0.2
14,VFSG,≤ 0.2
15,HISS,≤ 0.2
16,ADIG,≤ 0.2
17,PGTC,≤ 0.2
18,LVVH,≤ 0.2
19,HWLK,≤ 0.2
20,MKPK,≤ 0.2
21,SPFG,≤ 0.2
22,RLDM,0.299
23,RLNT,0.908
24,RLDR,≤ 0.2

row,Variant,one-hybrid fitness for binding parS DNA
1,RLDT,0.806
2,RLNN,0.455
3,RLNP,≤ 0.2
4,HMTH,≤ 0.2
5,YIMG,≤ 0.2
6,ADTW,≤ 0.2
7,VKGM,≤ 0.2
8,WSTL,≤ 0.2
9,RAVT,0.77
10,RAKN,0.462
11,RAKD,≤ 0.2
12,RAVK,≤ 0.2
13,RAVQ,0.23
14,RAKT,0.824
15,RMYE,≤ 0.2
16,FKCS,≤ 0.2
17,AGFC,≤ 0.2
18,RTAD,≤ 0.2
19,RTFH,0.246
20,RTAP,≤ 0.2
21,RTFS,1.03
22,RTFP,≤ 0.2
23,RTAS,0.968
24,LFRV,≤ 0.2

row,Variant,one-hybrid fitness for binding parS DNA
1,GSFC,≤ 0.2
2,RVWI,≤ 0.2
3,RWVY,≤ 0.2
4,RWKY,0.565
5,RWVP,≤ 0.2
6,RWVN,≤ 0.2
7,RWKH,0.228
8,RWYY,0.248
9,RWKP,≤ 0.2
10,RWKS,0.961
11,RWVS,0.616
12,YYVT,≤ 0.2
13,MVNS,≤ 0.2
14,FTLM,≤ 0.2
15,AFVL,≤ 0.2
16,RKKT,0.604
17,RKVR,≤ 0.2
18,RKKM,0.231
19,RKVT,0.795
20,RKKF,0.238
21,RKVD,≤ 0.2
22,RPEH,≤ 0.2
23,KRWH,≤ 0.2
24,QVGR,≤ 0.2

row,Variant,one-hybrid fitness for binding parS DNA
1,CDRV,≤ 0.2
2,YIYL,≤ 0.2
3,MNCF,≤ 0.2
4,ICRD,≤ 0.2
5,RTQH,0.332
6,RPQS,≤ 0.2
7,RIQS,0.99
8,RAQS,0.998
9,RDQS,≤ 0.2
10,RIQD,≤ 0.2
11,RCQS,0.986
12,RTQD,0.202
13,RAQN,0.436
14,RIQH,≤ 0.2
15,RAQD,≤ 0.2
16,RTQS,0.951
17,CQTC,≤ 0.2
18,RWDL,≤ 0.2
